Experimental data from PubChem BioAssay AID590 (National Center for Advancing Translational Sciences (NCATS), 2007).
The campaign covered roughly 59,000 compounds. About 6,500 (11%) were called active. Inconclusive results (about 15%) are left out. No stated cut-off is given here; in the data, active means max dye-equivalent concentration above about 10 nM; inconclusive means mostly about 1.1 nM to 9.6 nM; inactive means weaker than that. Many of the other results were omitted from the sample, so actives are more common in it than they were.

Experiment: qHTS Assay for Spectroscopic Profiling in A350 Spectral Region
Conditions: Compound autofluorescence, 340/450 nm, Alexa 350 dye-equivalents; active compounds read high
For `C/C(N)=C(\C#N)C(=O)NCCc1ccccn1`, the max dye-equivalent concentration was 12 nM (active). For `CCOC(=O)NCc1ccc2c(c1)OCO2`, the max dye-equivalent concentration was “inactive”. With `C[C@H](NC(=O)OC(C)(C)C)c1nnc(SCC(N)=O)o1` the max dye-equivalent concentration was “inactive”. With `C=C(Br)Cn1c(CCCC)nc2ccccc21` the max dye-equivalent concentration was “inactive”. For `O=C(Cn1nnc(-c2ccc3c(c2)OCO3)n1)NCc1ccco1`, the max dye-equivalent concentration was “inactive”. In the case of `Cc1nc2cnc(Oc3cccc(Cl)c3)nc2n(C2CC2)c1=O`, the max dye-equivalent concentration is reported as “inactive”. With `COCCn1c(=O)[nH]c2cc(C(=O)NCc3cccnc3)ccc2c1=O` the max dye-equivalent concentration was 38 nM (active). With `Cn1c(=O)[nH]c(=O)c2c1nc(N1CCCCCC1)n2CC(=O)c1ccccc1` the max dye-equivalent concentration was “inactive”. For `O=C(O)c1ccc(NC(=O)C2CCCCC2)cc1`, the max dye-equivalent concentration was “inactive”. In the case of `CCN(CC)C(=O)CSc1nnc(-c2cnccn2)n1-c1ccc(C)cc1`, the max dye-equivalent concentration is reported as “inactive”. For `COc1ccccc1N=C1SC(C)CN1C(=O)C1CCC1` (stereo not drawn), the max dye-equivalent concentration was “inactive”. In the case of `O=C(Nc1nc2ccc(S(=O)(=O)N3CCCC3)cc2s1)C1CCCO1` (stereo not drawn), the max dye-equivalent concentration is reported as “inactive”. In the case of `CC1CCCC(NC(=O)CSc2nccn2C)C1C` (stereo not drawn), the max dye-equivalent concentration is reported as “inactive”. With `Oc1c(CN2CCOCC2)ccc(CN2CCOCC2)c1O` the max dye-equivalent concentration was “inactive”. In the case of `CC(C)c1nc(N2CCOCC2)c(C#N)c2c1COC(C)(C)C2`, the max dye-equivalent concentration is reported as 150 nM (active). In the case of `CC(=O)c1cc(C#N)c(SCC(=O)C(C)(C)C)nc1C`, the max dye-equivalent concentration is reported as “inactive”. In the case of `COc1ccc(-c2ccc(-c3noc(-c4ccncc4)n3)c(OC)n2)cc1`, the max dye-equivalent concentration is reported as 24 nM (active). With `Cc1ccc(Cn2c(C)nc3c(c2=O)c2nc4ccccc4nc2n3Cc2ccco2)cc1` the max dye-equivalent concentration was 1000 nM (active). With `CC(C)(C)n1nnc(CCc2nnn(C(C)(C)C)n2)n1` the max dye-equivalent concentration was “inactive”. For `COc1cc2c(cc1OC)C(c1ccncc1)CC(=O)N2` (stereo not drawn), the max dye-equivalent concentration was “inactive”. With `CCNc1ncc2ncc(=O)n(Cc3cccc(OC)c3)c2n1` the max dye-equivalent concentration was 16 nM (active). With `O=C1c2ccccc2C(=O)N1c1ccccc1S(=O)C(F)(F)F` (stereo not drawn) the max dye-equivalent concentration was “inactive”. With `CC(NC(=O)CSc1nc2c(cc1C#N)CN(C)CC2)c1ccccc1` (stereo not drawn) the max dye-equivalent concentration was 26 nM (active). In the case of `COc1ccc(C(=O)NCc2cn3ccccc3n2)cc1`, the max dye-equivalent concentration is reported as “inactive”. In the case of `Cn1c(=O)[nH]c(=O)c2c1nc(NCCCn1ccnc1)n2Cc1cccc(Br)c1`, the max dye-equivalent concentration is reported as “inactive”. With `COC(=O)N1CCC2(CCCN(c3ccncc3)C2)CC1` the max dye-equivalent concentration was “inactive”. With `COc1ccc(C2N=C(N)N=C(N)N2c2ccccc2)cc1OC` (stereo not drawn) the max dye-equivalent concentration was “inactive”. For `Cc1nc2cnc(Nc3ccccc3)nc2n(C[C@H]2CCCO2)c1=O`, the max dye-equivalent concentration was “inactive”. In the case of `CC(C)NC(=O)N1CC[C@@]2(CCCN(C(=O)c3cccc(F)c3)C2)C1`, the max dye-equivalent concentration is reported as “inactive”. For `COC(=O)c1ccc(C2CC(=O)Nc3cc(OC)c(OC)cc32)cc1` (stereo not drawn), the max dye-equivalent concentration was “inactive”. With `O=C(CCn1c(=S)[nH]c2ccccc2c1=O)NCCCN1CCCC1=O` the max dye-equivalent concentration was “inactive”. For `CN1CCN(CC(O)COCc2ccc3c(c2)OCO3)CC1` (stereo not drawn), the max dye-equivalent concentration was “inactive”. With `Cc1ccc(C)c(S(=O)(=O)N2CC(=O)Nc3ccccc32)c1` the max dye-equivalent concentration was “inactive”. With `O=C1Nc2ccccc2C12Nc1ccccc1S2` (stereo not drawn) the max dye-equivalent concentration was “inactive”. With `COc1ccccc1Nc1ncc(C(C)=O)c(C)n1` the max dye-equivalent concentration was “inactive”. In the case of `Cc1ccc(S(=O)(=O)N2CCC(C(=O)OCC(=O)N3CC(=O)Nc4ccccc43)CC2)cc1`, the max dye-equivalent concentration is reported as “inactive”. In the case of `O=C(c1csnn1)N1CCC[C@@]2(CCN(Cc3nccs3)C2)C1`, the max dye-equivalent concentration is reported as “inactive”. In the case of `CC(=O)OCC(=O)[C@@]1(O)CC[C@@H]2[C@H]3CCC4=CC(=O)C=C[C@]4(C)[C@]3(F)[C@@H](O)C[C@@]21C`, the max dye-equivalent concentration is reported as “inactive”. With `CS(=O)(=O)N1CCC2(CCN(c3ccncc3)CC2)CC1` the max dye-equivalent concentration was “inactive”. With `CCOc1nc(-c2ccc(OC)cc2)ccc1-c1noc(-c2cc(OC)c(OC)c(OC)c2)n1` the max dye-equivalent concentration was 81 nM (active). In the case of `CCCc1nc(-c2ccccc2O)n(-c2ccccc2)n1`, the max dye-equivalent concentration is reported as “inactive”. With `COC(=O)COc1ccc2oc(=O)cc(C)c2c1` the max dye-equivalent concentration was 28 nM (active). In the case of `COc1ccc(Cc2nnnn2CC(=O)O)cc1`, the max dye-equivalent concentration is reported as “inactive”. With `Cc1cc(C)cc(NC(=O)C2CCN(c3nc(C)cc(C)n3)CC2)c1` the max dye-equivalent concentration was “inactive”. With `O=C(Nc1ccc2c(c1)OCCO2)c1ccncc1` the max dye-equivalent concentration was “inactive”. For `O=c1c2cc3c(=O)n(CC4CCCO4)c(=O)c3cc2c(=O)n1CC1CCCO1` (stereo not drawn), the max dye-equivalent concentration was “inactive”. In the case of `COc1cc(NC(=O)N2CCOCC2)cc(OC)c1`, the max dye-equivalent concentration is reported as “inactive”. With `COC(=O)c1ccc(Oc2nc(Nc3ccc(F)cc3)nc(N3CCCC3)n2)cc1` the max dye-equivalent concentration was “inactive”. In the case of `COc1ccc(-c2n[nH]c(C)c2-c2ccc(OC)c(OC)c2)c(O)c1`, the max dye-equivalent concentration is reported as “inactive”. With `C[C@@H](N)[C@@H](C)Cc1ccccc1` the max dye-equivalent concentration was “inactive”. With `COc1ccc(OC)c(S(=O)(=O)Nc2ccccc2F)c1` the max dye-equivalent concentration was 75 nM (active). In the case of `Cc1cc(N2CCCC2=O)cc(C)c1S(N)(=O)=O`, the max dye-equivalent concentration is reported as “inactive”. For `O=C(Oc1cccnc1)c1cc2ccccc2oc1=O`, the max dye-equivalent concentration was 96 nM (active).
